About 2,900 (47%) of roughly 6,200 compounds were called active. The set was probably picked from earlier hits. This is one part of the list. Values without a mark were called inactive. Cut-off read from the data, not from the text of the source: active = inhibition above about 50%; inactive = the rest.

The nature of the test: Mycobacterium tuberculosis growth inhibition, primary screen (AID 1259343). The following applies: inhibition: at 10 µM, stronger effect = higher value; outcome: 10 uM.
As for `CC(=NNC(N)=S)c1ccc(C)cc1`, the inhibition is 76.6% (active). Next, `CCCCNC(=S)N(C)N=Cc1sccc1C`: 29%; `CCc1cc(=O)[nH]c(-n2nc(C)cc2NC(=O)C2CC(=O)N(c3ccccc3)C2)n1` (stereo unspecified): 101% (active); `O=C(NCc1ccccc1)c1ccc(C(F)(F)F)cc1`: 20.5%.

In the case of `CC(NC(=O)CCc1nnc(Cc2ccc(-c3ccccc3)cc2)o1)c1ccccc1` (stereo unspecified), the inhibition is 37.7%. The result for `COc1ccc(C(=O)NCCCn2cccn2)cc1OC1CCN(C(C)=O)CC1` reads 17.6%. The result for `CCC(=O)Nc1c(-c2cc(C)cc(C)c2)nc2cc(C)ccn12` reads 5.69%. The result for `COc1cc(C(=O)Nc2cc(Cl)ccc2N2CCSCC2)ccc1C` reads 12.9%; that for `CC(C)CCNCC(O)CON=C1c2ccccc2-c2ccccc21` (stereo unspecified), 84.8% (active). Turning to `Oc1c(Cl)cc(Cl)c(Cl)c1Cc1c(O)c(Cl)cc(Cl)c1Cl`, the inhibition was 102% (active). The result for `O=C(Nc1cccc(-c2cccc(Cl)c2)c1)C1CCN(C(=O)C2CCCO2)CC1` (stereo unspecified) reads 9.39%. Turning to `CCN(CC)c1ccc2cc(-c3csc(N/N=C\c4ccc(OC)cc4)n3)c(=O)oc2c1`, the inhibition is 25.9%. On to `Cc1ccc(NC(=O)c2ccc(S(N)(=O)=O)c(C)c2)cc1C`, for which the inhibition is 31.7%. The result for `O=C1CC(c2ccccc2)CC(=O)C1S(=O)c1ccc(Cl)cc1` (stereo unspecified) reads 58.1% (active); that for `Clc1ccc(CSc2nnc(-c3ccco3)o2)cc1Cl`, 88% (active). As for `c1cc2cc(CNc3nc(NCC4CC4)nc4ccsc34)ccc2o1`, the inhibition was 76.9% (active). The result for `O=C(NCCCOCc1ccccc1)c1cc(Cl)c[nH]1` reads 77.7% (active).

With `CCC1CCc2nc(NC(=O)Cc3c(C)noc3C)sc2C1` (stereo unspecified), the inhibition is 36.4%.

`Cc1ccc(OCc2cc(C(=O)N(C)CCc3ccccc3)no2)cc1C`: the inhibition is 93.7% (active). The result for `Cc1ccc(-c2c(C)nn3c(NCCc4ccccc4)cc(C)nc23)cc1` reads -2.64%; that for `COC(=O)c1cc(-c2cc3ccccc3o2)on1`, 99.1% (active); that for `O=c1nc(/C=C/c2cccc3ccccc23)cc(C(F)(F)F)[nH]1`, -5.05%. Next, `Cc1cc(C)nc(SCc2cc(=O)n3[nH]c(C)c(-c4ccccc4)c3n2)n1`: 100% (active). The result for `Cc1cccc(OCCNC(=O)c2c(NC(=O)C3CC3)sc(C)c2C)c1` reads 20.2%; that for `C=CCOc1cccc(C2c3c(oc4ccc(C)cc4c3=O)C(=O)N2c2nccs2)c1` (stereo unspecified), 1.57%.

Turning to `Cc1ccc(CNC(=O)N(C)Cc2cccs2)cc1F`, the inhibition was 74.8% (active).

With `CC(C)Oc1ccc(NC(=O)C2CCOCC2)cc1Cl`, the inhibition was 95.4% (active). As to `CSc1nc(N)nc(SCc2ccc(F)cc2)c1C#N`, the inhibition was 53.4% (active). The result for `c1ccc(CN2CCN(c3nc(-c4cccnc4)nc4ccccc34)CC2)cc1` reads 26.4%. Next, `COc1cc(C(=O)NS(=O)(=O)c2ccc(Cl)cc2)ccc1OC(C)C`: 28.1%; `COc1ccc(Nc2ncc([N+](=O)[O-])cc2[N+](=O)[O-])cc1`: “inactive”; `Cc1ccccc1-c1nc(CN2CCN(c3ncc4ccccc4n3)CC2)c(C)o1`: 20.3%. Next, `CNc1nnc(SCc2sc3ccccc3c2Cl)s1`: 48.5%; `c1ccc2sc(Sc3ncnc4sccc34)nc2c1`: 59.5% (active); `CCCCc1ccc(N=Cc2nc(/C=C/c3cccc([N+](=O)[O-])c3)oc2O)cc1`: 84.9% (active).

Take `N#CC1=C(N)SC(N)=C(C#N)C1c1ccc(-c2ccccc2)cc1`: the inhibition was 14.3%. Next, `O=C(CSC1CCCCC1)NC1CCCC1`: -47.7%; `O=C(C1CCCC1)N1CCN(c2nc(-c3ccccc3Cl)nc3cc(Cl)ccc23)CC1`: 24.6%. On to `CN=c1scc(-c2cc(Cl)ccc2Cl)n1N=Cc1ccc(O)cc1O`, for which the inhibition is 65.9% (active). Regarding `CCCc1cc(Nc2ccc(NC(C)=O)cc2)n2ncc(-c3ccccc3)c2n1`, the inhibition was -6.07%.

As to `CC1=NN(C(=O)c2ccccc2)C(C)(NN(C)c2ccccc2)C1` (stereo unspecified), the inhibition is 75.7% (active). The result for `CSc1nc(N2CCCC2)c2cnn(CCNC(=O)c3cccs3)c2n1` reads 9.6%. The result for `Cc1csc(NC(=O)C(C)Oc2cccc(Cl)c2)n1` (stereo unspecified) reads 81.2% (active).

In the case of `COc1ccc(-c2cnoc2-c2ccc(OC)cc2O)cc1`, the inhibition was -32.9%.

For the compound `CC1CCc2c(sc3nc(C(C)C)nc(N4CCN(C(=O)Nc5c(Cl)cccc5Cl)CC4)c23)C1` (stereo unspecified), the inhibition is 10.7%. Next, `Cc1cc(NC(=O)COC(=O)c2ccoc2)ccc1Br`: 68.6% (active); `O=S(=O)(c1cccs1)n1nnc2ccccc21`: 52.1% (active); `NC(=O)CSc1nccc2c(OCc3ccc(F)cc3)cccc12`: 77.4% (active). The result for `O=C(NC1(c2ccc(Cl)cc2)CCC1)c1cnsn1` reads 60.1% (active); that for `Cc1cc(/C=C/c2ccc3cc(N(C)C)ccc3[n+]2C)c(C)n1-c1ccccc1`, 48.1%.

Regarding `Cc1nc2sc3c(c2c(=O)n1NC(=S)NC(=O)C12CC4CC(CC(C4)C1)C2)CCCC3`, the inhibition was 67.3% (active). Next, `CC(=O)[C@H]1CCC2C3CCC4=CC(=O)CC[C@]4(C)C3CC[C@@]21C` (stereo partly specified): 49.6%; `CCCNc1ncnc2c1c(-c1ccccc1)cn2-c1ccccc1`: 95.8% (active). The result for `COc1ccc(F)cc1-c1csc(-c2ccc(NC(=O)C3CC3)cc2)n1` reads 71.9% (active). Next, `COC(=O)C1CCCc2c1ccn2CC=C(C)C` (stereo unspecified): 27.3%; `COc1ccc(CCN(Cc2ccc(C)o2)C(=O)CN(C(=O)c2ccccc2Cl)C2CC2)cc1OC`: -5.97%. For the compound `N#Cc1ccc(NCCc2cccc(F)c2)cn1`, the inhibition was 36.5%. The result for `O=C1CSC2=NCN(c3ccc(I)cc3)CN12` reads 63.4% (active); that for `c1csc(-c2cnc3ccc(-c4ccncc4)nn23)c1`, 74.1% (active). Next, `O=C(c1cc(COc2ccc(-n3cncn3)cc2)on1)N1CCC(c2ccncc2)CC1`: 35.6%; `Cc1nc(SCc2ccc(C(=O)O)cc2)nc(N2CCN(C/C=C/c3ccccc3)CC2)c1C`: 5.19%. Next, `C=CCNC(=S)Nc1ccc(Cl)c(Cl)c1`: 21.1%. For `CCOC(=O)C1(CCOc2ccccc2)CCN(Cc2cccc(-n3cccn3)c2)CC1`, the inhibition was 31.7%. The result for `O=C(Nc1ccc(-c2ccco2)cc1)C1CCCN(Cc2cccc3c2OCO3)C1` (stereo unspecified) reads 85% (active). Next, `FC(F)(F)c1ccc(C2C=C(c3cccs3)Nc3nnnn32)cc1` (stereo unspecified): 87.3% (active); `NC(=O)Cc1csc(Nc2ccc(OC(F)(F)F)cc2)n1`: 73.5% (active). Next, `C=Cc1ccc(Cn2c(C)c(C(=O)Nc3ccc(OC)cc3)sc2=O)cc1`: 2.61%; `CCCCSc1nsc(NC(C)=O)n1`: 71.7% (active); `CCC/C=C/c1cccc(C(=O)NCC)c1`: 79.3% (active). Turning to `Cc1cccc(C(=O)Nc2cc(-c3cccs3)nn2-c2nc(C)cc(=O)[nH]2)c1`, the inhibition was 0.07%. Next, `CC(=O)Nc1ccc(Sc2ncnc3sccc23)cc1`: 0.26%. Next, `O=C(c1ccc(-c2ccccc2)cc1)C1CCCN(C(=O)c2ccsc2)C1` (stereo unspecified): 74.6% (active); `Nc1ccc(S(=O)(=O)Nc2ccnn2-c2ccccc2)cc1`: 55.2% (active). For `Oc1ccc(F)cc1C1=NNC(c2ccc(Cl)cc2)C1` (stereo unspecified), the inhibition is 60.6% (active). Next, `CNc1snc(C)c1C(=O)NCc1ccc2c(c1)CCC2`: 39.8%; `COc1ccc(OC)c(Nc2nc(Cl)nc(Nc3cc(OC)ccc3OC)n2)c1`: 1.76%; `O=C(NCCOc1cccc(C(F)(F)F)c1)c1ccc(Cl)c([N+](=O)[O-])c1`: 54.2% (active).

Take `CCCCC1C=CCN1C(=O)c1c(O)cccc1O` (stereo unspecified): the inhibition was 3.76%.

`FC1(F)Oc2ccc(NCc3nc(-c4ccsc4)no3)cc2O1`: the inhibition was 48.7%. The result for `Cc1ccc(NC(=O)c2cc(C)n(C3CC3)c2C)c(C)c1` reads 12.4%. Next, `Cc1c(Br)c(Nc2ccc(Cl)cc2)nn1C`: -14.8%; `Cc1cccc(-n2ncc3c(=O)[nH]c(-n4nc(C)cc4N)nc32)c1`: 102% (active). Next, `Nc1c(C(=O)CCC(=O)O)oc2ccc(Br)cc12`: 68% (active). For `O=C(Nc1nccs1)C1CCN(c2ccc(C(F)(F)F)cn2)CC1`, the inhibition was 18.4%. The result for `OC(CCc1ccccc1)C1CCN(Cc2nc(Cc3ccccc3F)no2)CC1` (stereo unspecified) reads 43.5%; that for `Cc1oc(-c2ccccc2Cl)cc1CO`, 35.3%; that for `CCc1[nH]n(-c2ccc(Cl)c(Cl)c2)c(=O)c1C1=C(N(C)C2CCCCC2)C(=O)N(c2ccccc2F)C1=O`, 65.4% (active). For `CC1NC(=S)N(c2ccc(C(C)C)cc2)C1=O` (stereo unspecified), the inhibition was 95.8% (active). Next, `O=c1cc(-c2ccc(F)cc2)[nH]n1-c1nc2ccccc2[nH]1`: 75.6% (active); `CC(C)(Cc1c[nH]c2ccc(Cl)cc12)NCCOc1ccccc1OCC1CC1`: 46.8%. The result for `COc1ccc(/C=C/C(=O)c2cc(O)ccc2O)cc1` reads 97.6% (active).

Turning to `CCN1CCN(c2c(CN(C(=O)Nc3ccc(SC)cc3)C(C)C)c(C)nn2-c2cccc(F)c2)CC1`, the inhibition is 74.4% (active). The result for `O=C(c1ccco1)N1CCC(Cc2ccc(F)cc2)CC1` reads 86.8% (active); that for `CC1Cc2cc(CNC(=O)c3cc(C(C)C)nn3C)ccc2O1` (stereo unspecified), 3.55%.

In the case of `COC(=O)C1=C(C(=O)OC)C2=S(SC(c3ccc(OC)cc3)=C2)S1` (stereo unspecified), the inhibition is 7.91%.

With `CCCc1nn(-c2cccc(Cl)c2)c([O-])c1C1=C([n+]2cccc(CC)c2)C(=O)N(CC(C)C)C1=O`, the inhibition is 41.4%.

By inhibition is commonly meant the relative decrease from the control value, in per cent.

The values above are taken from PubChem BioAssay AID1259343 (VanderVen Lab, College of Veterinary Medicine, Cornell …, 2017).
